Data taken from PubChem BioAssay (NCATS).
Results filed as inconclusive are left out. A number with no mark means an inactive call. Calls of active or inactive are those of the source. Calls come from the whole dose curve; as a rule, active = well fitted curve in the direction sought with a large enough effect; inconclusive = small, poorly fitted or top-dose-only effect, or another doubt; inactive = no such curve, though single readings can be large; an effect the other way counts as inactive or inconclusive.

Columns and labels:
[1] = NS1 protein of Zika virus - qHTS assay to identify small molecule inhibitors in human HEK 293 cells (AID 1347053); note: nearly all actives have a fitted effect of over 55% in size
How it was run: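 In this cell-based screen, HEK 293 cultures received compound for one hour before Zika MR766 at MOI = 0.5. NS1 was quantified 24 hours later by TR-FRET, normalized to virus-free wells and infected wells.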

[2] = qHTS of pediatric cancer cell lines to identify multiple opportunities for drug repurposing: Primary screen for DAOY cells (AID 1347090); note: nearly all actives have a fitted effect of over 55% in size
How it was run: (§1)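 Eight- or eleven-point concentration series, 48 h treatment at 37 degrees C in growth media; readout CellTiter-Glo luminescence. Potency and efficacy were taken from the concentration-response curves.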

[3] = qHTS of pediatric cancer cell lines to identify multiple opportunities for drug repurposing: Primary screen for A673 cells (AID 1347092); note: nearly all actives have a fitted effect of over 45% in size
How it was run: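 Cell viability of A673 measured by CellTiter-Glo ATP luminescence after 48 hours compound exposure. Dilution series spanned 0.78 nM to 46 µM (MIPE, 11-point) or 0.59 nM to 46 µM (NPC, 8-point); bortezomib 2.3 uM positive control.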

[4] = qHTS of pediatric cancer cell lines to identify multiple opportunities for drug repurposing: Primary screen for SK-N-MC cells (AID 1347093)
How it was run: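 Metabolically active cells were quantified by ATP-dependent luminescence (CellTiter-Glo, 15 min at room temperature) following 48 h treatment. Cells had been plated at 500-1,000 per well and settled for 5 h beforehand.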

[5] = qHTS of pediatric cancer cell lines to identify multiple opportunities for drug repurposing: Primary screen for BT-37 cells (AID 1347094)
How it was run: (§2)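 Following a 5-hour attachment period, cells at 500-1,000/well received compounds and were cultured for 48 hours. CellTiter-Glo was added and luminescence read to estimate viable, metabolically active cells.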

[6] = qHTS of pediatric cancer cell lines to identify multiple opportunities for drug repurposing: Primary screen for U-2 OS cells (AID 1347096); note: nearly all actives have a fitted effect of over 50% in size
How it was run: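 Cells (500-1,000/well) in growth media were settled 5 h at 37 degrees C, then given compounds for 48 h. Viability was read as CellTiter-Glo luminescence. Primary runs used MIPE at 11 points (0.78 nM-46 µM) and NPC at 8 points (0.59 nM-46 µM); follow-ups used 11 points.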

[7] = qHTS of pediatric cancer cell lines to identify multiple opportunities for drug repurposing: Primary screen for Saos-2 cells (AID 1347097); note: nearly all actives have a fitted effect of over 40% in size
How it was run: as §2

[8] = qHTS of pediatric cancer cell lines to identify multiple opportunities for drug repurposing: Primary screen for NB-EBc1 cells (AID 1347095)
How it was run: as §2

[9] = qHTS of pediatric cancer cell lines to identify multiple opportunities for drug repurposing: Primary screen for SJ-GBM2 cells (AID 1347091)
How it was run: as §1

[10] = qHTS of pediatric cancer cell lines to identify multiple opportunities for drug repurposing: Primary screen for TC32 cells (AID 1347089); note: nearly all actives have a fitted effect of over 60% in size
How it was run: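 Luminescent ATP read-out (CellTiter-Glo) of metabolically active TC32 cells after 48 h exposure. Concentration-response curves came from 11-point (MIPE, 0.78 nM–46 µM) or 8-point (NPC, 0.59 nM–46 µM) primary titrations; follow-up used 11 points.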
Potency is the fitted concentration of half-maximal effect.

Compound	Potency [1]	Potency [2]	Potency [3]	Potency [4]	Potency [5]	Potency [6]	Potency [7]	Potency [8]	Potency [9]	Potency [10]
CC(C)CNc1ccnc(NCc2csc(-c3ccccc3)n2)n1	26.4 µM (active)	18.7 µM (active)	11.8 µM (active)	10.5 µM (active)	24.3 µM (active)	inactive	–	–	–	–
COc1ccc2cc1Oc1ccc(cc1)C[C@H]1c3cc(c(OC)cc3CCN1C)Oc1c(OC)c(OC)cc3c1[C@H](C2)N(C)CC3	inactive	18.7 µM (active)	23.5 µM (active)	23.5 µM (active)	–	inactive	29.6 µM (active)	–	–	–
Cc1cnc(CNC(=O)c2c(=O)c3ccc(N4CCCN(C)CC4)nc3n3c2sc2ccccc23)cn1	inactive	inactive	inactive	–	–	inactive	inactive	6.45 µM (active)	–	–
Cc1nn(Cc2ccccc2Cl)c(C)c1CN(C)CC(O)COc1ccc(Cl)cc1 (stereo not given)	inactive	–	–	1.87 µM (active)	–	inactive	inactive	–	20.9 µM (active)	–
CC(C)n1c(C=C[C@H](O)C[C@H](O)CC(=O)O)c(-c2ccc(F)cc2)c2ccccc21	inactive	1.87 µM (active)	–	–	19.3 µM (active)	14.8 µM (active)	1.87 µM (active)	–	9.35 µM (active)	–
N#CC(c1ccnc(NCCc2cccnc2)n1)c1nc2ccccc2s1 (stereo not given)	–	29.6 µM (active)	4.69 µM (active)	11.8 µM (active)	24.3 µM (active)	–	18.7 µM (active)	–	9.35 µM (active)	inactive
COc1cc2nc(-c3cc(F)ccc3O)nc(N[C@@H]3CNC[C@@H]3C(C)(C)O)c2cc1OC	9.35 µM (active)	–	7.43 µM (active)	–	27.3 µM (active)	–	9.35 µM (active)	–	23.5 µM (active)	–
CCC[C@H](N[C@@H](C)C(=O)N1[C@@H]2CCCC[C@H]2C[C@H]1C(=O)O)C(=O)OCC	inactive	inactive	–	3.32 µM (active)	–	inactive	–	–	–	–
C[C@]12CCC3=C4CCC(=O)C=C4CC[C@@H]3[C@H]1CC[C@@]2(O)CC#N	–	inactive	inactive	inactive	inactive	inactive	–	inactive	inactive	inactive
Nc1ccc(-c2ccc3ncc4ccc(=O)n(-c5cccc(C(F)(F)F)c5)c4c3c2)cn1	–	0.0074 µM (active)	0.003 µM (active)	0.0001 µM (active)	0.0109 µM (active)	1.48 µM (active)	0.148 µM (active)	0.0118 µM (active)	0.003 µM (active)	0.0104 µM (active)
CCC(=C(c1ccc(O)cc1)c1ccc(OCCNC)cc1)c1ccccc1	inactive	–	37.2 µM (active)	–	–	–	18.7 µM (active)	–	–	inactive
CCCCC(C=O)NC(=O)C(CC(C)C)NC(=O)OCc1ccccc1 (stereo not given)	inactive	–	–	–	–	inactive	inactive	inactive	inactive	–
COc1cc(N2CCN(C)CC2)ccc1Nc1nc(N)c(C(=O)c2c(Cl)cccc2Cl)s1	–	inactive	18.7 µM (active)	16.6 µM (active)	–	inactive	inactive	–	inactive	inactive
Nc1nc(Cl)nc2c1ncn2[C@@H]1O[C@H](CO)[C@@H](O)[C@H]1F	–	0.0372 µM (active)	0.0296 µM (active)	0.001 µM (active)	0.0485 µM (active)	inactive	–	0.001 µM (active)	0.001 µM (active)	0.0234 µM (active)
Cc1ccc(NC(=O)Nc2cc(C(F)(F)F)ccc2F)cc1Nc1ccc2c(c1)NC(=O)C2=Cc1ccc[nH]1	inactive	14.8 µM (active)	7.43 µM (active)	–	24.3 µM (active)	23.5 µM (active)	20.9 µM (active)	11.8 µM (active)	10.5 µM (active)	–
C=C1[C@H](n2cnc3c(=O)[nH]c(N)nc32)C[C@H](O)[C@H]1CO	inactive	–	–	0.0187 µM (active)	21.7 µM (active)	inactive	–	2.09 µM (active)	0.0235 µM (active)	–
O=C1NC(=O)C(=Cc2ccc(-c3ccc(F)cc3O)o2)S1	inactive	–	–	23.5 µM (active)	–	–	–	5.26 µM (active)	–	–
C[C@@H]1[C@H](C)CC[C@]2(C(=O)O)CC[C@]3(C)C(=CC[C@@H]4[C@@]5(C)CC[C@H](O)C(C)(C)[C@H]5CC[C@]43C)[C@@H]12	inactive	–	–	0.429 µM (active)	inactive	inactive	–	13.6 µM (active)	–	19 µM (active)
Nc1ccn([C@@H]2O[C@H](CO)[C@@H](O)[C@H]2O)c(=O)n1	inactive	–	0.0235 µM (active)	–	0.0077 µM (active)	inactive	–	33.2 µM (active)	–	0.0294 µM (active)
Fc1ccc(CNc2ncnc3ccc(F)cc23)cc1	inactive	7.43 µM (active)	9.35 µM (active)	16.6 µM (active)	–	inactive	–	–	inactive	–
O=C1CN2Cc3c(ccc(Cl)c3Cl)N=C2N1	inactive	–	–	–	–	inactive	inactive	–	–	inactive
